Test results taken from ChEMBL document CHEMBL3988442, “University of Dundee, Small-Polar-MMV Screening Library” (2021).
For some assays here: Measured potencies and affinities stand elsewhere.

Assays:
Set-up in all cases: scale not given: direction of the effect not stated beside the values
[1] = biological target: Protein translocase subunit SecA (Escherichia coli (strain K12)) (UniProt P10408); experiment: Assay to Identify E. coli SecA ATPase Inhibitors; type: functional; details: 30 µM
[2] = biological target: T1, Ubiquitin-activating enzyme e1, putative (Leishmania donovani (strain BPK282A1)) (UniProt E9BSI1); experiment: Leishmania donovani Ubiquitin Activating Enzyme (LdE1); type: functional; details: 30 µM
T1 sequence (whole entry): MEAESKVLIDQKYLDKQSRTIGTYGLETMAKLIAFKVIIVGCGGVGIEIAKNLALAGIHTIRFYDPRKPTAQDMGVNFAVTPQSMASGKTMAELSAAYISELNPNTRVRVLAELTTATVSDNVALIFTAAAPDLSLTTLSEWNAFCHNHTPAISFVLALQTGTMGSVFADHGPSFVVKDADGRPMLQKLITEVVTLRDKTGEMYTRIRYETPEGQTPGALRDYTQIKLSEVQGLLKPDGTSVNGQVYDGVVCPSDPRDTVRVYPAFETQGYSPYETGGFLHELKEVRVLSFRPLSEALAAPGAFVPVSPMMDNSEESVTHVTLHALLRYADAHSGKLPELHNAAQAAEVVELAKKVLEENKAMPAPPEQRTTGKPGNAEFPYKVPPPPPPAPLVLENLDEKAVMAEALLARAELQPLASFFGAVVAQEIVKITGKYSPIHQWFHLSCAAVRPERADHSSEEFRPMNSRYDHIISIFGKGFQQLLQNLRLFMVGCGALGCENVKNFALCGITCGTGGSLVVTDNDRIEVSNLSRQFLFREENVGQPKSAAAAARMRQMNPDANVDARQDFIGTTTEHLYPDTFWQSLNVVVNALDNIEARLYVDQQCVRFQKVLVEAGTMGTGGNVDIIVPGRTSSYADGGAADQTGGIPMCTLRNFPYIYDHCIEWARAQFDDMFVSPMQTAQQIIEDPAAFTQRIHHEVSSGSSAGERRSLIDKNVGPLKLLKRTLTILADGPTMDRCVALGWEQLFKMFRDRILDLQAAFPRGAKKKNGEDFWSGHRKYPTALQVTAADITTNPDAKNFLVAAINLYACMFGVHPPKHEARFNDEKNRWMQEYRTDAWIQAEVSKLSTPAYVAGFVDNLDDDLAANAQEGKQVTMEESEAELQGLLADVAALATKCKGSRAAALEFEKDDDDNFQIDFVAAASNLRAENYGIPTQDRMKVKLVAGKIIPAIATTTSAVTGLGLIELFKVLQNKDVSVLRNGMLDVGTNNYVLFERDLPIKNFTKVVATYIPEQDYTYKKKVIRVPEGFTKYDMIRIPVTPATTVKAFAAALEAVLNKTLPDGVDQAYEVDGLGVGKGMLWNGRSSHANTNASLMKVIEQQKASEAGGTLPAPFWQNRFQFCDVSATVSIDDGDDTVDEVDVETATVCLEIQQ

[3] = biological target: AMP-activated protein kinase, AMPK (Homo sapiens) (UniProt P54646+O43741+P54619+Q9UGJ0+Q9Y478+Q13131+Q9UGI9); experiment: AMP-dependent Kinase enzyme assay. An in vitro enzyme assay that detects ADP turnover that is directly proportional to AMPK activity. This uses naive AMPK that is activated during the assay with MK-8722; type: functional; details: 30 µM
[4] = biological target: Sialic acid-binding Ig-like lectin 9 (Homo sapiens) (UniProt Q9Y336); experiment: Hs-Siglec9 ALPHAscreen SOP 20170721; details: 10 µM
Trypanosoma cruzi = experiment: Trypanosoma cruzi phosphomannomutase and mannose-1-phosphate guanylyltransferase assay; type: functional; details: 10 µM
[5] = biological target: T2, Arginase-2, mitochondrial (Homo sapiens) (UniProt P78540); experiment: in vitro enzyme assay to detect the production of urea directly proportional to the activity of Arginase II; type: functional; details: 33.3 µM; also: in the data most compounds retested in dose-response had high values
T2 sequence (whole entry): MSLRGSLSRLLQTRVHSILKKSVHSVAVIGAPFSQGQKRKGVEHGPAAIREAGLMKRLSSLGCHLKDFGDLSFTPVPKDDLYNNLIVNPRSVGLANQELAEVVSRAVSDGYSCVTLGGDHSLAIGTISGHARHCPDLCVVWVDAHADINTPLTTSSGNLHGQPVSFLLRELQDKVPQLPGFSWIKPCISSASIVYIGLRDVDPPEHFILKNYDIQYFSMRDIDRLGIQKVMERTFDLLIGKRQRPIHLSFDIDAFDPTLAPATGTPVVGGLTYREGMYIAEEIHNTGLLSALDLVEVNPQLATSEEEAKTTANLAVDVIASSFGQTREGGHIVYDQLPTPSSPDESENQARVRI

[6] = biological target: T3, Proteasome subunit beta (Trypanosoma cruzi) (UniProt O96673); experiment: Trypanosoma cruzi proteasome chymotrypsin-like activity (TcProtChymo) assay.; also: in the data most compounds retested in dose-response had high values; type: functional; details: 9.37 µM
T3 sequence (whole entry): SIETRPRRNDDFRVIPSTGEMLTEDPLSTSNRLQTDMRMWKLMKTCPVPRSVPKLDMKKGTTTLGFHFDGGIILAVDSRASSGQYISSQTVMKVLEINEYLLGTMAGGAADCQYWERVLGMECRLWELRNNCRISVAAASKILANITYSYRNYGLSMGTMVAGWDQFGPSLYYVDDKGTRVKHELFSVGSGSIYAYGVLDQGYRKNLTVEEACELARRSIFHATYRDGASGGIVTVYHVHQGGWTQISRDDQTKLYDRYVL

Homo sapiens = species on record: Homo sapiens; experiment: To identify inhibition of the IFN signalling (Jak-Stat) pathway via expression of an eGFP reporter gene under the control of an IFN-stimulated response element (ISRE) containing MxA promoter.; type: functional; details: 30 µM
[7] = biological target: T4, Tyrosyl-tRNA synthetase, putative (Trypanosoma cruzi (strain CL Brener)) (UniProt Q4DSP6); experiment: Trypanosoma cruzi tyrosyl tRNA synthetase (TcYRS) _High Tyrosine SOP; type: functional; details: 30 µM; also: in the data most compounds retested in dose-response had high values
T4 sequence (whole entry): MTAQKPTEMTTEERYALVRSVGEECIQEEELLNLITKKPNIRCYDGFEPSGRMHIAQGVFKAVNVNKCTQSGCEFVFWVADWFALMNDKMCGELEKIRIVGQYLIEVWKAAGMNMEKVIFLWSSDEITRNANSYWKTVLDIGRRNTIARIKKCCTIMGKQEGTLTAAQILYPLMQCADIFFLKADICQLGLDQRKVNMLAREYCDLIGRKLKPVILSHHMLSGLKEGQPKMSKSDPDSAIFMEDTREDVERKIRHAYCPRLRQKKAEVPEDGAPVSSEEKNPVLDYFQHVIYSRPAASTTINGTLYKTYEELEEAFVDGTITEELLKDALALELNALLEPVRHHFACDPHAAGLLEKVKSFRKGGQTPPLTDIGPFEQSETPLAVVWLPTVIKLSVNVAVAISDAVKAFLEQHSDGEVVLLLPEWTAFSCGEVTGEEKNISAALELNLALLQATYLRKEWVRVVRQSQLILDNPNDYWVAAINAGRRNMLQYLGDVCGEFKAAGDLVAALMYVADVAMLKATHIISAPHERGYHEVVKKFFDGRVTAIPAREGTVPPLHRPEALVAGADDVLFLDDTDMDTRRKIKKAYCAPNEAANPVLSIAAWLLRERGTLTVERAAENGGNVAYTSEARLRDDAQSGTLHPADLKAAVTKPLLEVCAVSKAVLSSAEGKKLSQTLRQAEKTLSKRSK

[8] = biological target: T4, Tyrosyl-tRNA synthetase, putative (Trypanosoma cruzi (strain CL Brener)); experiment: Trypanosoma cruzi tyrosyl tRNA synthetase (TcYRS) SOP; type: functional; details: 30 µM
[9] = biological target: Chromo domain-containing protein 1 (Saccharomyces cerevisiae (strain ATCC 204508 / S288c) (Baker's yeast)) (UniProt P32657); experiment: ScCHD-1 Enzyme Inhibition Assay; type: functional; details: 30 µM; also: in the data most compounds retested in dose-response had high values
Chromo domain-containing protein 1 (Saccharomyces cerevisiae (strain ATCC 204508 / S288c) (Baker's yeast)), sequence (P32657 whole entry, the tested form may be a part): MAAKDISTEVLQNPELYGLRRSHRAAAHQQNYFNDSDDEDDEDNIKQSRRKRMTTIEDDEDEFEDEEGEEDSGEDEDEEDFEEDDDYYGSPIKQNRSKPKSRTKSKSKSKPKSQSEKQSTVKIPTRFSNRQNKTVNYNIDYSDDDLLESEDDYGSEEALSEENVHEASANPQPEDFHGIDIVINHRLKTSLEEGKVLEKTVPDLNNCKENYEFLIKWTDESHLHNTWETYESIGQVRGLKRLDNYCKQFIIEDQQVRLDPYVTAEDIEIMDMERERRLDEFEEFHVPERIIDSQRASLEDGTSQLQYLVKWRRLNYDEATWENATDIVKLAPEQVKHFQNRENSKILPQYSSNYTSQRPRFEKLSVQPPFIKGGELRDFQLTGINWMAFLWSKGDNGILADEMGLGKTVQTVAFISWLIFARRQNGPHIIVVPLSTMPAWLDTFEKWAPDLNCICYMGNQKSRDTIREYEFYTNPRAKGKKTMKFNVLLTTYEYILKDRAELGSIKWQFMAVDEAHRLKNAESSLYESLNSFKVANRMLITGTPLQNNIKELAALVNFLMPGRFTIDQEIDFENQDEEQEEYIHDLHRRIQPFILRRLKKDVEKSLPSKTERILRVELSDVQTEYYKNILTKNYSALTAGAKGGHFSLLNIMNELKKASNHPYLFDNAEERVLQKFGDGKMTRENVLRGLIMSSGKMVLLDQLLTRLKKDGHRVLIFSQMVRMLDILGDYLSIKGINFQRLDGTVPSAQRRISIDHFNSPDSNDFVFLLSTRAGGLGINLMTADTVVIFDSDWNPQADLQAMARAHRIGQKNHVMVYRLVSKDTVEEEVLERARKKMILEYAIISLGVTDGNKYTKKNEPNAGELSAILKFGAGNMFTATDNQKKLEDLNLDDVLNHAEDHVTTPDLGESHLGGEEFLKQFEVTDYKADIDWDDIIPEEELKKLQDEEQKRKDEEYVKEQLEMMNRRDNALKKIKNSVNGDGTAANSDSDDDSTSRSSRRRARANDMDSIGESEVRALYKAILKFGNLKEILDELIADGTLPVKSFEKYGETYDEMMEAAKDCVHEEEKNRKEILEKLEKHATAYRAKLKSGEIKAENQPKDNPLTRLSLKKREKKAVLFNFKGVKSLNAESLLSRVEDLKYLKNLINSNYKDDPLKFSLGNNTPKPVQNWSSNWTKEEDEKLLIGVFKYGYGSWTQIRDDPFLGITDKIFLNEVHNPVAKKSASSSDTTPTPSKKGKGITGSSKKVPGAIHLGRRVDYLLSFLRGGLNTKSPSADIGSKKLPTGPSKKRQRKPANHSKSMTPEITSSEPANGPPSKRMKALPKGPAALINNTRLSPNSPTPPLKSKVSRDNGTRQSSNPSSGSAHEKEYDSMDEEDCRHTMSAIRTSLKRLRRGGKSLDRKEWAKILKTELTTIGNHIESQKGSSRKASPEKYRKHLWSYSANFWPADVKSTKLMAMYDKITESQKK

Protein translocase subunit SecA (Escherichia coli (strain K12)), sequence (P10408 whole entry): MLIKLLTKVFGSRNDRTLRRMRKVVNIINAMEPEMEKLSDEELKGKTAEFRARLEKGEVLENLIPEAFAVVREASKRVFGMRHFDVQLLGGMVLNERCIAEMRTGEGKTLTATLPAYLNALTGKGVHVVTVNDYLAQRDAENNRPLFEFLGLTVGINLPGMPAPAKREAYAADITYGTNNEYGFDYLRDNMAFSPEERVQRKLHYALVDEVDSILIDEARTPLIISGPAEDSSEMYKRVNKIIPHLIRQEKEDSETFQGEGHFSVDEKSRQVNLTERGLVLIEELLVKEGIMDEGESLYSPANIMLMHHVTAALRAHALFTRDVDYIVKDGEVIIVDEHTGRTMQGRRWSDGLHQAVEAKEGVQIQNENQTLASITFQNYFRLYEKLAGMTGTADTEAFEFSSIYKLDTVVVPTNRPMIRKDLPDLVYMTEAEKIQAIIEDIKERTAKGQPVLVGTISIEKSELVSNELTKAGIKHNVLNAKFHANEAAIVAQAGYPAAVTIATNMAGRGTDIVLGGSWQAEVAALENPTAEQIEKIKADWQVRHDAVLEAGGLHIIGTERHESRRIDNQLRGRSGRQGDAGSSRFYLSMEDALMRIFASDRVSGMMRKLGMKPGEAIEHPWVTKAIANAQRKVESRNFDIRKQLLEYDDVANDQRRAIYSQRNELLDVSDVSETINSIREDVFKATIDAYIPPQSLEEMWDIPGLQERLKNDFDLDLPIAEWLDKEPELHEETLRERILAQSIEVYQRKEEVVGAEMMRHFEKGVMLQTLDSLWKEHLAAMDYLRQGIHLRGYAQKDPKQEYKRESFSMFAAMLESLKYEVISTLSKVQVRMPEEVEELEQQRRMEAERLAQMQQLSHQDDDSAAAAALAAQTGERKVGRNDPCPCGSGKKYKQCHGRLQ
Sialic acid-binding Ig-like lectin 9 (Homo sapiens), sequence (Q9Y336 whole entry): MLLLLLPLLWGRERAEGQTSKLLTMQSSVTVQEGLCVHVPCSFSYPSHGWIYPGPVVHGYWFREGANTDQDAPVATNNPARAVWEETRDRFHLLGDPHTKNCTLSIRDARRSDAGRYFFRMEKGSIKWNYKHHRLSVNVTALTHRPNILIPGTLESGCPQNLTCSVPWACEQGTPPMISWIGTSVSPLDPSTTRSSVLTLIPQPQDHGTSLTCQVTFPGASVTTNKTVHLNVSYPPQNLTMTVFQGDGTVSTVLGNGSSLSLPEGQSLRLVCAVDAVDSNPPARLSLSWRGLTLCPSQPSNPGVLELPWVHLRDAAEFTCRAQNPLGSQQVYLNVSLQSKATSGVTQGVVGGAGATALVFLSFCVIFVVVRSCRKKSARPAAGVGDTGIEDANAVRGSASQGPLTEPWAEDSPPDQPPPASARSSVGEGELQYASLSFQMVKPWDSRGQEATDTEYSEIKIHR

SMILES | Percent Effect [1] | Percent Effect [2] | Percent Effect [3] | Percent Effect [4] | Percent Effect (Trypanosoma cruzi) | Percent Effect [5] | Percent Effect [6] | Percent Effect (Homo sapiens) | Percent Effect [7] | Percent Effect [8] | Percent Effect [9]
Cc1nc(C(=O)N2CCCC2c2c(C)nn(C)c2C)ccc1C#N (stereo not given) | -5.64% | -1.27% | 7.49% | 4.58% | -2.36% | 1.07% | 16.1% | 4.46% | 0% | 2.53% | 10.7%
O=C(CNCCn1cccn1)NCC1(c2ccccc2)CC1 | -0.0759% | -2.6% | 8.25% | 8.53% | 1.27% | 1.47% | -3.96% | 7.94% | 3.81% | 7.06% | -6.43%
CCCS(=O)(=O)Nc1ccc2c(c1)OCC(C)(C)C(=O)N2C | -0.588% | 11% | -6.5% | 1.41% | -5.09% | -2.27% | 12.6% | 8.18% | 2.15% | 10% | -5.87%
CC(C)S(=O)(=O)NCC1CCCN(C(=O)c2ccc3c(c2)CCC3)C1 (stereo not given) | -5.88% | 5.48% | 5.06% | -5.74% | 0.588% | -2.27% | 7.28% | 16.7% | 1.07% | 7.5% | -5.72%
CCn1c(C)cc(C(=O)N2CCCC(c3nc(C)no3)C2)c1C (stereo not given) | -3.15% | 15.6% | 3.61% | -3.42% | 2.06% | 1.47% | 17.5% | 14.4% | 8.57% | 9.41% | -22.5%
COc1ccc2nnc(CCCC(=O)NCc3cccn3C)n2n1 | -2.1% | 22.7% | -8.56% | 0.257% | 1.57% | 0.176% | 17.4% | -1.92% | 8.47% | -41% | -12%
CC(O)CN1CCN(C(=O)c2ccc(Cn3cccc3)cc2)CC1 (stereo not given) | -2.39% | 13.5% | -8.63% | -2.4% | -3.49% | -6.81% | 17.8% | 6.79% | 10.3% | 25.9% | -2.47%
Cc1ccc(OCC(=O)NCc2ccccc2F)nc1 | -2.7% | 19.2% | -0.689% | 12.5% | 4.56% | -2.4% | 8.13% | 13.8% | 7.29% | 13.6% | -4.08%
O=C(NCCc1c[nH]cn1)c1ccc2c(c1)C(=O)N(C1CC1)C2=O | -0.201% | 1.33% | 5.05% | 2.3% | -8.64% | 0.176% | 11.7% | -8.34% | 6.35% | 7.69% | -4.66%
CC(=O)NCC(=O)N1CCn2cc(CN3CCN(C)CC3)nc2C1 | -4.28% | 10.4% | -0.0716% | 14.9% | 7.57% | -1.38% | 6.16% | 9.49% | 8.6% | 16.1% | -0.16%
